Screening data deposited in PubChem BioAssay by National Center for Advancing Translational Sciences (NCATS).
Most compounds without a hit are left out; they make up all but 10% or so of the library.
CtBP-E1A inh = blocks the CtBP interaction with E1A; activity change, % (concentration not given with the values); AlphaScreen GST-E1A/His-CtBP binding, 1536-well; active compounds read low; AID 651724; 340,000 compounds, 0.49% hits; in the data active means activity change below about -65%; inconclusive means mostly about -30% to -63%; further: on the % scale 0 is the no-effect control and ±100 the full control effect
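GST-E1A and His-tagged CtBP (125 nM each as 5X stock) were preincubated with pin-transferred compound for 2 h at 37 °C in the dark, then glutathione donor and nickel acceptor beads were added for 1 h before AlphaScreen reading.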
JMJD2A Tudor = blocks the human JMJD2A Tudor domain | AlphaScreen JMJD2A-Tudor / H3K4me3 peptide binding | Potency, µM (titrated, usually from 114 µM), for inactives: at the top dose activity change, negative = inhibition, most hits filed as inhibitors | 390,000 compounds, 4.4% hits | AID 504339; further: potency means the concentration at half of the fitted maximal effect; on the % scale 0 is the no-effect control and ±100 the full control effect; nearly all actives have a fitted effect of over 50% in size
BAZ2B inh = inhibitors of human BAZ2B bromodomain | Q9UIF8 | AlphaScreen BAZ2B-H3K14Ac peptide displacement | Potency, µM (doses to about 114 µM), without a hit: at the highest dose activity change, negative = inhibition, usual class: inhibitors | 360,000 compounds, 4.4% hits | AID 504333; further: potency means the concentration at half of the fitted maximal effect; on the % scale 0 is the no-effect control and ±100 the full control effect; nearly all actives have a fitted effect of over 60% in size
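Multi-concentration screen (max 110 uM) measuring displacement of acetylated histone H3 peptide from BAZ2B by AlphaScreen, using 50 nM protein, 50 nM peptide and 10 ug/mL streptavidin donor plus Ni-chelate acceptor beads.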
G9a block = inhibitors of human histone lysine methyltransferase G9a | Potency, µM (top dose mostly 102 µM), for inactives: top-dose activity, negative = inhibition, actives largely listed as inhibitors | 350,000 compounds, 8.8% hits | G9a H3K9 monomethylation, AlphaScreen, 2 h | AID 504332 | Q96KQ7; further: potency means the concentration at half of the fitted maximal effect; on the % scale 0 is the no-effect control and ±100 the full control effect; nearly all actives have a fitted effect of over 75% in size
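Step 1: enzyme (final 20 nM) with compound, 15 min RT. Step 2: substrate peptide 500 nM and SAM 20 uM, 2 h RT. Step 3: anti-H3K9me1 antibody and AlphaScreen beads, 10 min, then plate read.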
HP1b chromo inh = HP1-beta chromodomain-methylated histone interaction inhibition; Potency, µM (highest dose often 114 µM), for the others: top-dose activity change, negative = inhibition, hits mostly inhibitors; 390,000 compounds, 0.56% hits; AlphaScreen HP1-beta / biotin-H3K9me3 peptide binding; further: potency means the concentration at half of the fitted maximal effect; nearly all actives have a fitted effect of over 70% in size
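AlphaScreen: HP1-beta (50 nM) preformed 30 min with biotin-H3(1-18)K9me3 peptide (50 nM) in PBS pH 7.4, 0.01% Tween-20. Compound added for 30 min at RT, then streptavidin donor/nickel chelate acceptor beads (10 ug/mL) for 30 min.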
Six1-Eya2 inh = blocks human Six1 binding to Eya2. Q15475+O00167. AlphaScreen GST-Six1/His-Eya2 binding, biochemical; active compounds read low. activity change, % (test concentration not listed). 360,000 compounds, 0.56% hits; in the data active means activity change below about -65%; inconclusive means mostly about -30% to -63%; further: on the % scale 0 is the no-effect control and ±100 the full control effect
Target sequence (O00167 whole entry, looked up): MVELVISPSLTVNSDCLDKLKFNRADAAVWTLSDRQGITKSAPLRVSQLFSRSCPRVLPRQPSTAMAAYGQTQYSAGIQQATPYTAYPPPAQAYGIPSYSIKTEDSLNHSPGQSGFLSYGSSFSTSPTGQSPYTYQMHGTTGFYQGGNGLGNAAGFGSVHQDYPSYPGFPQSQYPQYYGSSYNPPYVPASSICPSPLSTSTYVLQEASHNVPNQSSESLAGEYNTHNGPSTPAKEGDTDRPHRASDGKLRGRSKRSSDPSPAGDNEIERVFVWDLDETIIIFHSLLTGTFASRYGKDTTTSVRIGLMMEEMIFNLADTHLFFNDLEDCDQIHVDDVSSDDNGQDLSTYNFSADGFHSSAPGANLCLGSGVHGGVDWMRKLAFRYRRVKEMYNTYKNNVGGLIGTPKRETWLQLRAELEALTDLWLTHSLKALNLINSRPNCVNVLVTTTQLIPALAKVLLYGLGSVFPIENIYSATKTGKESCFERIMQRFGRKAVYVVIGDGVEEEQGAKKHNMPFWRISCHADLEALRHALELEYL
Target sequence (Q15475 whole entry, looked up): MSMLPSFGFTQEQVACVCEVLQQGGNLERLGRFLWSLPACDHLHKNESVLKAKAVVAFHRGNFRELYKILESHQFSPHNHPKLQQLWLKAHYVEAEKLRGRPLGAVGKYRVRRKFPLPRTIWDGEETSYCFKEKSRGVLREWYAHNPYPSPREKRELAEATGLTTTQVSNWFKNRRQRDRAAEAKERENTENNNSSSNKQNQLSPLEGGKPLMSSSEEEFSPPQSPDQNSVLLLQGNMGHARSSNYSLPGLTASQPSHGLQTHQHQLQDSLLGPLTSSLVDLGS
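AlphaScreen with GST-Six1 and His-Eya2 (5X mix: 250 nM and 500 nM), glutathione donor and nickel acceptor beads; buffer 50 mM Tris pH 8.0, 300 mM NaCl, 1 mM TCEP; 1 h at 37 C in the dark.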
Active calls of the source: *; ? = inconclusive; . = no result shown; [ ] = remark or other dose. Unless noted, the call rests on the fitted dose curve; in most records, active means well fitted inhibition curve with a large enough effect; inconclusive means small, poorly fitted or top-dose-only effect; inactive means no such curve, though single readings can be large or run the other way.

SMILES	CtBP-E1A inh	JMJD2A Tudor	BAZ2B inh	G9a block	HP1b chromo inh	Six1-Eya2 inh
CC(C)(C)NC(=O)Nc1ccc(F)c(Cl)c1	-5.7	9.1%	-4.3%	5.9%[59 µM]	40.3%	1.8
CC(=O)Nc1cccc(NC(=O)CSc2nnc(Cc3cccn3C)n2-c2ccc(C)cc2)c1	-15.5	-21.4%	?	50.1µM*	9.9%	-12.6
Cc1ccc(C)c(OCc2cc(C(=O)N(C)Cc3nccs3)no2)c1	10.6	0.8%	-10.1%	-11.3%	71.3%	1.3
Nn1c(COc2cccc(Br)c2)nnc1SCC(=O)NCC1CCCO1 (stereo unspecified)	-16.5	-3.4%	8.2%	11.2%[12.7 µM]	44.8%	1.9
Cc1ccccc1-c1noc(CCC(=O)NCC2CCCO2)n1 (stereo unspecified)	2.3	-13.0%	6.6%	12.6µM*	13.7%	3.2
COc1ccc(N2CCN(C(=S)NC(=O)c3cccs3)CC2)c([N+](=O)[O-])c1	-14.5	50.1µM*	?	31.6µM*	?	-12.2
O=[N+]([O-])c1cccc(-n2cccc2/C=N/Nc2nc(N3CCCCC3)nc(N3CCCCC3)n2)c1	2.5	?	.	31.6µM*	?	-29.1
CCCOc1cccc(C2/C(=C(/O)c3ccccc3)C(=O)C(=O)N2CCN(C)C)c1 (stereo unspecified)	-0.3	-13.0%	?	-4.5%[12.7 µM]	14.3%	-7.2
CCCCNc1c(-c2ccc(SC(C)CC)cc2)nc2cnccn12 (stereo unspecified)	-7.7	56.2µM*	.	.	23.6%	31.4
CCOC(=O)c1[nH]c(C)c(C(=O)NCC2CCCO2)c1C (stereo unspecified)	-0.2	-19.1%	-3.6%	3.3%[2.33 µM]	24.7%	-5.7
CCOC(=O)CSc1nc(C)[nH]c1[N+](=O)[O-]	-15.7	-10.7%	18.5%	.	55.0%	-1.4
COc1ccc2nc(NN=C(C)c3ccccn3)cc(C)c2c1	?	44.7µM*	.	.	?	-89.0*
CC(C)(C)NC(=O)C(c1ccncc1)N(CC1CCCO1)C(=O)Cn1nnc(-c2ccc(F)cc2)n1 (stereo unspecified)	-7.0	-11.8%	-13.7%	-1.8%	13.4%	5.2
CCc1ccccc1NC(=O)c1cc2sc(Cl)cc2n1CC	.	-12.0%	9.6%	3.3%[59 µM]	26.0%	.
C=CCN1C(=O)/C(=C2/C(=O)N(CC(=O)O)c3ccccc32)S/C1=N/c1nccs1	.	.	12.6µM*	1.2%[2.33 µM]	.	.
COc1ccc(N2CCN(C(=O)c3ccc(Br)cc3)CC2)c([N+](=O)[O-])c1	-25.8	79.4µM*	25.1µM*	44.7µM*	?	?
CC1=C(C#N)C(=O)NC(=O)/C1=C\c1ccc(-c2ccc(C)cc2[N+](=O)[O-])o1	-2.8	31.6µM*	44.7µM*	17.8µM*	?	-6.5
COc1ccccc1Nc1nnc(SCC(=O)N2CCCC2=O)s1	9.6	-11.7%	7.3%	?	34.1%	-2.0
COc1ccc(NC(=O)CSc2nc3c(c(=O)n2-c2ccc(F)cc2)SCC3)cc1	-1.2	-30.5%	0.4%	-16.1%[59 µM]	23.4%	-1.6
C[C@H](NC(=O)c1ccccc1)C(=O)Nc1nc(-c2ccccn2)cs1	-81.1*	79.4µM*	14.1µM*	-3.5%	35.7%	-84.0*
C=CCn1c(SCC(=O)Nc2cccc(C)c2)nnc1-c1cnccn1	-1.4	-9.9%	.	1.9%[59 µM]	16.0%	2.7
COC(=O)C[C@H]1CC[C@@H]2[C@H](COC[C@H](O)CN2S(=O)(=O)c2ccccc2OC)O1	4.1	.	.	.	.	5.4
Cc1ccccc1Nc1ccc2nonc2c1[N+](=O)[O-]	-0.3	-18.1%	?	-6.4%	12.8%	-2.4
COc1ccc(CN2CCN(C(=O)c3ccccc3C(=O)c3ccccc3)CC2)cc1F	-0.4	.	.	.	.	-10.9
CSCc1ccc(C(=O)N2CCCC(Nc3ccc4c(c3)OCCO4)C2)o1 (stereo unspecified)	-3.1	-22.8%	-34.6%[57.1 µM]	79.4µM*	14.4%	-9.5
SMILES	CtBP-E1A inh	JMJD2A Tudor	BAZ2B inh	G9a block	HP1b chromo inh	Six1-Eya2 inh
COc1cc(/C=C(\C#N)C(=O)NC(C)C)ccc1OCc1ccc(C(=O)O)cc1	-73.2*	-16.2%	-14.1%	?	-5.7%	-0.9
COc1ccc(OCCNC(=S)Nc2cccc3ccccc23)cc1	-19.7	?	?	-11.2%[59 µM]	-16.3%	-23.9
Cc1ccc(S(=O)(=O)N2CCCCC2)cc1NC(=O)c1cnccn1	-9.1	-18.6%	10.8%	-32.3%	10.5%	-0.7
NC(c1csc(Nc2cc(NCCCO)ncn2)n1)c1ccccc1Cl (stereo unspecified)	-89.2*	.	.	.	.	-89.0*
CC1=C(C(=O)N2CCCCCC2)CC(CC(=O)NC2CCCC2)C(=O)N1Cc1ccc(F)cc1 (stereo unspecified)	1.1	.	.	.	.	3.0
N.N.O=C(O)C1(C(=O)O)CCC1.[Pt]	.	.	.	0.631µM*	.	.
Cc1cc(C)nc(CCNC(=O)C2CCC(=O)N(Cc3ccccc3F)C2)n1 (stereo unspecified)	4.1	-20.0%	-1.7%	.	25.3%	-0.1
CC(=O)NC1=NN(C(C)=O)C(C)(c2cccnc2)S1 (stereo unspecified)	-1.3	-8.0%	5.2%	44.7µM*	-0.3%	0.9
COCCn1c(C)cc(C2=NNC(=Nc3ccc(OC)cc3)SC2)c1C	-11.3	?	-38.8%	7.5%[12.7 µM]	-30.6%	-7.6
O=C(O)C(Cc1c[nH]c2ccccc12)NS(=O)(=O)c1ccc(Cl)cc1 (stereo unspecified)	2.3	0.6%	8.2%	?	13.0%	0.0
c1cc2c(cc1CNc1ccc(N3CCOCC3)cc1)OCO2	.	50.1µM*	.	.	?	.
O=C(O)CCN1CCc2ccccc21	-1.4	-14.2%	?	?	2.4%	-1.5
Oc1ccc(-c2nc3ccccc3s2)c(O)c1	9.1	12.7%	15.4%	13.6%	83.9%	-2.7
CCS(=O)(=O)c1ccc2oc(Nc3cc(Cl)ccc3OC)nc2c1	-6.4	7.1%	5.3%	35.5µM*	31.1%	-2.7
Fc1ccc(-n2c(-c3ccco3)n[nH]c2=S)cc1	7.9	6.31µM*	-22.5%	?	15.1%	7.1
CCOC(=O)C1CCN(Cc2c(O)c3ccccc3oc2=O)CC1	-2.9	-5.6%	20.9%	-5.5%	28.9%	-2.2
CN(C(=O)COC(=O)CN1C(=O)c2ccccc2C1=O)c1c(N)n(Cc2ccccc2)c(=O)[nH]c1=O	19.8	2.1%	8.3%	?	25.3%	-0.5
COc1ccccc1C1(O)C(=O)Nc2ccc(C)cc21 (stereo unspecified)	-1.0	-15.7%	8.1%	-2.0%[2.33 µM]	8.4%	-14.9
